Laboratory results reported in the supplement of paper PMC10037445.
Whole data set: some 2,900 compounds, median “NF-kB SEAP reporter activity, fold change vs agonist alone” near 0.99, cut for the highest 2% near 2.6. This excerpt belongs to a sample that is enriched for the highest values.

Key:
RAW-Dual [1] = assay: NF-kB SEAP reporter activity, fold change vs agonist alone; cytotoxicity flag (confluency mask): not cytotoxic; higher = enhanced NF-kB activity
In short: (§1)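 Reporter activity is given as fold change relative to agonist-alone wells. To measure it, 50 nL of library stock was pin-tooled onto RAW-Dual macrophages (50,000 cells/well, DMEM, 384-well plates), a PRR agonist followed 1 h later, and cells stayed at 37 °C, 5% CO2. Twenty hours on, supernatant was assayed for IRF (QuantiLuc luminescence) and NF-κB (QuantiBlue, 620 nm absorbance), and wells under 70% of agonist-control IncuCyte confluency in both mask sets were marked cytotoxic.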

RAW-Dual [2] = assay: NF-kB SEAP reporter activity, fold change vs agonist alone; higher = enhanced NF-kB activity
In short: as §1

RAW-Dual [3] = assay: NF-kB SEAP reporter activity, fold change vs agonist alone; cytotoxicity flag (confluency mask): cytotoxic (confluency <70% of control); higher = enhanced NF-kB activity
In short: as §1

[4] = agonist: ODN 1826 (TLR9) 0.5 ug/mL
[5] = agonist: Pam2CSK4 (TLR2/6) 0.1 ug/mL
[6] = agonist: Pam3CSK4 (TLR2/1) 0.1 ug/mL
[7] = library stock concentration (final ~1000-fold dilution): 10 mM, cytotoxicity flag (confluency mask): not cytotoxic, agonist: Imiquimod (TLR7) […]
[8] = library stock concentration (final ~1000-fold dilution): 10 mM, cytotoxicity flag (confluency mask): not cytotoxic, agonist: MPLA (TLR4) […]

## CCN(CC)CC#CCOC(=O)C(O)(c1ccccc1)C1CCCCC1.Cl (stereo not drawn) (library stock concentration (final ~1000-fold dilution): 10 mM)
RAW-Dual [1]; agonist: LPS (TLR4) 0.1 ug/mL
  NF-kB SEAP reporter activity: 2.01
RAW-Dual [1]; [4]
  NF-kB SEAP reporter activity: 0.958
RAW-Dual [1]; [5]
  NF-kB SEAP reporter activity: 0.963
RAW-Dual [1]; [6]
  NF-kB SEAP reporter activity: 1.3

## O=C(O)CCCN1CCC(OC(c2ccc(Cl)cc2)c2ccccn2)CC1 (stereo not drawn) (library stock concentration (final ~1000-fold dilution): 10 mM)
RAW-Dual [1]; agonist: LPS (TLR4) 0.1 ug/mL
  NF-kB SEAP reporter activity: 0.969
RAW-Dual [1]; [4]
  NF-kB SEAP reporter activity: 0.924
RAW-Dual [1]; [5]
  NF-kB SEAP reporter activity: 1.07
RAW-Dual [1]; [6]
  NF-kB SEAP reporter activity: 0.895

## O=C(O)CCCN1CCC(OC(c2ccc(Cl)cc2)c2ccccn2)CC1 (stereo not drawn)
RAW-Dual [2]; [7]
  NF-kB SEAP reporter activity: 0.895
RAW-Dual [2]; [8]
  NF-kB SEAP reporter activity: 1.07

## COc1cc2nccc(Oc3ccc(NC(=O)C4(C(=O)Nc5ccc(F)cc5)CC4)cc3)c2cc1OC (library stock concentration (final ~1000-fold dilution): 10 mM)
RAW-Dual [1]; agonist: LPS (TLR4) 0.1 ug/mL
  NF-kB SEAP reporter activity: 0.511
RAW-Dual [1]; [4]
  NF-kB SEAP reporter activity: 0.42
RAW-Dual [1]; [5]
  NF-kB SEAP reporter activity: 0.302
RAW-Dual [1]; [6]
  NF-kB SEAP reporter activity: 0.275

## COc1cc2c(Oc3ccc(NC(=O)C4(C(=O)Nc5ccc(F)cc5)CC4)cc3F)ccnc2cc1OCCCN1CCOCC1
RAW-Dual [2]; [7]
  NF-kB SEAP reporter activity: 0.252
RAW-Dual [2]; [8]
  NF-kB SEAP reporter activity: 0.252

## COc1cc2c(Oc3ccc(NC(=O)C4(C(=O)Nc5ccc(F)cc5)CC4)cc3F)ccnc2cc1OCCCN1CCOCC1 (library stock concentration (final ~1000-fold dilution): 10 mM)
RAW-Dual [1]; agonist: LPS (TLR4) 0.1 ug/mL
  NF-kB SEAP reporter activity: 0.266
RAW-Dual [1]; [4]
  NF-kB SEAP reporter activity: 0.184
RAW-Dual [1]; [5]
  NF-kB SEAP reporter activity: 0.0818
RAW-Dual [1]; [6]
  NF-kB SEAP reporter activity: 0.137

## CN1CCN(C2CCN(C(=O)Nc3cc(Oc4ccc(NC(=O)C5(C(=O)Nc6ccc(F)cc6)CC5)c(F)c4)ccn3)CC2)CC1 (library stock concentration (final ~1000-fold dilution): 10 mM)
RAW-Dual [3]; agonist: LPS (TLR4) 0.1 ug/mL
  NF-kB SEAP reporter activity: 1.43
RAW-Dual [3]; [4]
  NF-kB SEAP reporter activity: 0.896
RAW-Dual [3]; [5]
  NF-kB SEAP reporter activity: 0.607
RAW-Dual [3]; [6]
  NF-kB SEAP reporter activity: 0.664

## CN1CCN(C2CCN(C(=O)Nc3cc(Oc4ccc(NC(=O)C5(C(=O)Nc6ccc(F)cc6)CC5)c(F)c4)ccn3)CC2)CC1
RAW-Dual [2]; library stock concentration (final ~1000-fold dilution): 10 mM, cytotoxicity flag (confluency mask): cytotoxic (confluency <70% of control), agonist: Imiquimod (TLR7) […]
  NF-kB SEAP reporter activity: 2.76
RAW-Dual [2]; library stock concentration (final ~1000-fold dilution): 10 mM, cytotoxicity flag (confluency mask): cytotoxic (confluency <70% of control), agonist: MPLA (TLR4) […]
  NF-kB SEAP reporter activity: 2.32

## COc1cc2nccc(Oc3ccc(NC(=O)C4(C(=O)Nc5ccc(F)cc5)CC4)cc3)c2cc1OC
RAW-Dual [2]; [7]
  NF-kB SEAP reporter activity: 0.555
RAW-Dual [2]; [8]
  NF-kB SEAP reporter activity: 0.59

## CC(Nc1nc(NC(C)C(F)(F)F)nc(-c2cccc(Cl)n2)n1)C(F)(F)F (stereo not drawn)
RAW-Dual [2]; [7]
  NF-kB SEAP reporter activity: 1.04
RAW-Dual [2]; [8]
  NF-kB SEAP reporter activity: 1.11

## CC(Nc1nc(NC(C)C(F)(F)F)nc(-c2cccc(Cl)n2)n1)C(F)(F)F (stereo not drawn) (library stock concentration (final ~1000-fold dilution): 10 mM)
RAW-Dual [1]; agonist: LPS (TLR4) 0.1 ug/mL
  NF-kB SEAP reporter activity: 1.26
RAW-Dual [1]; [4]
  NF-kB SEAP reporter activity: 1.18
RAW-Dual [1]; [5]
  NF-kB SEAP reporter activity: 0.998
RAW-Dual [1]; [6]
  NF-kB SEAP reporter activity: 1.09

## CC1CNc2c(cccc2S(=O)(=O)NC(CCCNC(=N)N)C(=O)N2CCC(C)CC2C(=O)O)C1.O (stereo not drawn)
RAW-Dual [2]; [8]
  NF-kB SEAP reporter activity: 0.981

## CC1CNc2c(cccc2S(=O)(=O)NC(CCCNC(=N)N)C(=O)N2CCC(C)CC2C(=O)O)C1.O (stereo not drawn) (library stock concentration (final ~1000-fold dilution): 10 mM)
RAW-Dual [1]; agonist: LPS (TLR4) 0.1 ug/mL
  NF-kB SEAP reporter activity: 0.94
RAW-Dual [1]; [4]
  NF-kB SEAP reporter activity: 1.05
RAW-Dual [1]; [5]
  NF-kB SEAP reporter activity: 0.969
RAW-Dual [1]; [6]
  NF-kB SEAP reporter activity: 0.87

## O=C(OC1OC2COC(=O)c3cc(O)c(O)c(O)c3-c3c(cc(O)c(O)c3O)C(=O)OC(C2O)C1O)c1cc(O)c(O)c(O)c1 (stereo not drawn) (library stock concentration (final ~1000-fold dilution): 10 mM)
RAW-Dual [1]; agonist: LPS (TLR4) 0.1 ug/mL
  NF-kB SEAP reporter activity: 1.34
RAW-Dual [1]; [4]
  NF-kB SEAP reporter activity: 0.874
RAW-Dual [1]; [5]
  NF-kB SEAP reporter activity: 0.809
RAW-Dual [1]; [6]
  NF-kB SEAP reporter activity: 0.393

## O=C(OC1OC2COC(=O)c3cc(O)c(O)c(O)c3-c3c(cc(O)c(O)c3O)C(=O)OC(C2O)C1O)c1cc(O)c(O)c(O)c1 (stereo not drawn)
RAW-Dual [2]; [7]
  NF-kB SEAP reporter activity: 0.783
RAW-Dual [2]; [8]
  NF-kB SEAP reporter activity: 1.08

## C=C1c2cccc(O)c2C(=O)C2=C(O)C3(O)C(=O)C(C(N)=O)=C(O)C(N(C)C)C3C(O)C12.Cl (stereo not drawn)
RAW-Dual [2]; library stock concentration (final ~1000-fold dilution): 10 mM water, cytotoxicity flag (confluency mask): not cytotoxic, agonist: Imiquimod (TLR7) […]
  NF-kB SEAP reporter activity: 0.915
RAW-Dual [2]; library stock concentration (final ~1000-fold dilution): 10 mM water, cytotoxicity flag (confluency mask): not cytotoxic, agonist: MPLA (TLR4) […]
  NF-kB SEAP reporter activity: 1.08

## C=C1c2cccc(O)c2C(=O)C2=C(O)C3(O)C(=O)C(C(N)=O)=C(O)C(N(C)C)C3C(O)C12.Cl (stereo not drawn) (library stock concentration (final ~1000-fold dilution): 10 mM water)
RAW-Dual [1]; agonist: LPS (TLR4) 0.1 ug/mL
  NF-kB SEAP reporter activity: 1.12
RAW-Dual [1]; [4]
  NF-kB SEAP reporter activity: 1.14
RAW-Dual [1]; [5]
  NF-kB SEAP reporter activity: 1.26
RAW-Dual [1]; [6]
  NF-kB SEAP reporter activity: 1.05

## Fc1ccc2c(/C=C/c3nnn[nH]3)c[nH]c2c1
RAW-Dual [2]; [7]
  NF-kB SEAP reporter activity: 0.885
RAW-Dual [2]; [8]
  NF-kB SEAP reporter activity: 1.05

## Fc1ccc2c(/C=C/c3nnn[nH]3)c[nH]c2c1 (library stock concentration (final ~1000-fold dilution): 10 mM)
RAW-Dual [1]; agonist: LPS (TLR4) 0.1 ug/mL
  NF-kB SEAP reporter activity: 1.11
RAW-Dual [1]; [4]
  NF-kB SEAP reporter activity: 0.894
RAW-Dual [1]; [5]
  NF-kB SEAP reporter activity: 0.966
RAW-Dual [1]; [6]
  NF-kB SEAP reporter activity: 1.14

## C/C1=C/CC[C@@]2(C)O[C@@H]2[C@H]2OC(=O)[C@H](CN(C)C)[C@@H]2CC1 (library stock concentration (final ~1000-fold dilution): 10 mM)
RAW-Dual [1]; agonist: LPS (TLR4) 0.1 ug/mL
  NF-kB SEAP reporter activity: 0.302
RAW-Dual [1]; [4]
  NF-kB SEAP reporter activity: 0.185
RAW-Dual [1]; [5]
  NF-kB SEAP reporter activity: 0.197
RAW-Dual [1]; [6]
  NF-kB SEAP reporter activity: 0.151

## C/C1=C/CC[C@@]2(C)O[C@@H]2[C@H]2OC(=O)[C@H](CN(C)C)[C@@H]2CC1
RAW-Dual [2]; [7]
  NF-kB SEAP reporter activity: 0.137
RAW-Dual [2]; [8]
  NF-kB SEAP reporter activity: 0.246
